SMILES strings stand for the structures. The whole screen tested about 290,000 compounds, of which about 890 (0.31%) were called active. Rule as the data show it: active = inhibition mostly above about 52% (no sharp cut-off); inactive = mostly below about 76%. The full list was thinned out, with actives kept by preference.

From PubChem BioAssay AID1986 (Sanford-Burnham Center for Chemical Genomics, 2009) come the findings set out here.

The nature of this assay: inhibitors of HIV fusion peptide binding, primary screen, biochemical, uHTS, fluorescence dequenching (AID 1986). To be noted: cell-free peptide binding, 30 min, stronger effect = higher value.
The mark [1] stands for this setting: measured here: repeat confirmation average inhibition, at 18.6 µM.

The term inhibition denotes the change of the read-out against control, counted positive when it falls. As for `Cc1coc2cc3oc(=O)c(CCC(=O)N4CCC(C(=O)O)(c5ccccc5)CC4)c(C)c3cc12`, for the setting “at 20 µM”, the inhibition was 3.7% (inactive).
Still for that read-out and setting: the value for `COc1ccc(CNC(=O)[C@@H](NC(=O)C2CCN(C(=O)[C@@H](N)Cc3ccccc3)CC2)C(C)C)cc1` was -1.9% (inactive); that for `O=C1NC(=S)N(C(=O)c2ccc(F)cc2)/C1=C/c1cccnc1` was 4.6% (inactive); that for `Cc1ccc(CN(C(=O)c2ccccc2[N+](=O)[O-])C2CCS(=O)(=O)C2)o1` (configuration not stated) was 0.4% (inactive).
Same read-out and setting: the value for `Cc1cc2nc3c(=O)n(C4CCCCC4)c(=O)[nH]c3nc2cc1N` was 66.8% (active); that for `CCOC(=O)/C(C#N)=N/Nc1ccc(S(=O)(=O)N2CCc3ccccc32)cc1` was 5.4% (inactive); that for `COc1ccc(C2C(C(=O)N3CCN(c4ccccn4)CC3)CCC(=O)N2c2ccc(OC)cc2)cc1` (configuration not stated) was -2.1% (inactive).
With `CC(/C=C1\SC(=S)N(CC(=O)O)C1=O)=C\c1ccccc1`, under “at 20 µM”, the inhibition is 35.8% (inactive).
The same measure, in the same setting: the value for `O=[N+]([O-])c1nn(-c2ccc3c(c2)OCCO3)n(O)c1=NCc1ccc(F)cc1` was -3.5% (inactive).
With `Cc1cc(C)n(-c2nc3ccccc3c(=O)n2OCC(=O)OCc2ccccc2)n1`, the inhibition (at 20 µM) is -0.4% (inactive).
Same read-out and setting: the value for `CSc1cccc(NC(=O)CCCOc2ccccc2)c1` was -0.1% (inactive).
As for `O=[N+]([O-])c1nn(-c2ccc3c(c2)OCCO3)n(O)c1=NCc1ccc(F)cc1Cl`, where the note is “at 20 µM”, the inhibition was 51.7% (active).
Still for that read-out and setting: the value for `O=C(NCc1ccccc1)NC(=O)c1ccc(Cl)cc1` was 2.8% (inactive); that for `COc1cc(/C=C(\C#N)C(=O)c2c[nH]c3ccccc23)cc(OC)c1O` was 62.6% (active); that for `O=C1S/C(=C/c2ccccc2)C(=O)N1CC(O)Cn1c2ccccc2c2ccccc21` (configuration not stated) was -0.1% (inactive).
Turning to `Cc1ccc(C)c2[nH]c(=O)c(CN(Cc3nnnn3C3CCCCC3)CC3CCCO3)cc12` (configuration not stated), the inhibition (at 20 µM) is -0.9% (inactive).
Still for that read-out and setting: the value for `O=C(COc1ccc(Cl)cc1Cl)Nc1ccc2nc3n(c(=O)c2c1)CCCC3` was -2.9% (inactive); that for `C=CCN1C(=O)/C(=C/c2ccccc2)S/C1=N/c1nccs1` was 1.5% (inactive); that for `COc1cc(/C=C2/SC(=Nc3ccc(O)cc3)NC2=O)cc(OC)c1O` was -2.4% (inactive).
The same measure, in the same setting: the value for `C=C1c2cccc(O)c2C(O)=C2C(=O)[C@]3(O)C(O)=C(C(N)=O)C(=O)[C@@H](N(C)C)[C@@H]3[C@@H](O)[C@H]12` was 63.7% (active).
Turning to `COc1cccc(Nc2nc3ccccc3nc2NS(=O)(=O)c2cccs2)c1`, the inhibition is, setting by setting: (at 20 µM) 69.4% (inactive); under setting [1], 30.8%.
For the compound `Cc1ccc(/C=N/NC(=O)c2cc3c(ccc4ccccc43)o2)o1`, where the note is “at 20 µM”, the inhibition was -1.7% (inactive).
Same read-out and setting: the figure for `CCOc1ccc(CC(=O)Nc2cc(=O)n(C)c(=O)n2C)cc1` is 1.4% (inactive); for `CCOc1cc(/C=C2\C(=N)N3N=C(N4CCCCC4)SC3=NC2=O)ccc1OC(=O)c1ccco1` it is 20.5% (inactive).
Turning to `CCOc1cc(/C=C2\SC(=Nc3ccccc3)N(c3ccccc3)C2=O)ccc1OCC(=O)O`, the inhibition (at 20 µM) was 58.9% (active).
Still for that read-out and setting: the value for `O=C(O)CCCN1C(=O)/C(=C\c2ccc(-c3nc4ccccc4s3)o2)SC1=S` was 69.3% (active); that for `CN(C)CCCN1C(=O)C2CCc3[nH]c4ccccc4c3C2C1=O` (configuration not stated) was -1% (inactive); that for `O=C(NCc1cccs1)C1CC(=O)N(c2ccccc2)C1` (configuration not stated) was -2.2% (inactive).
Still for that read-out and setting: the value for `CCOC(=O)c1ccc(N2C(=O)c3n[nH]c(C)c3C2c2ccco2)cc1` (configuration not stated) was -0.8% (inactive); that for `COc1ccc(NS(=O)(=O)c2cccc(NC(=O)NC3CCCCC3)c2)cc1` was 2% (inactive).
Regarding `CCOC(=O)c1ccc(NC(=S)NCC(O)c2ccccc2)cc1` (configuration not stated), under “at 20 µM”, the inhibition is 8.7% (inactive).
Turning to `NC(=O)[C@@H]1CC2(CC(c3cccc(NC(=O)[C@@H]4CCC(=O)N4)c3)=NO2)CN1C(=O)Cc1ccc([N+](=O)[O-])cc1` (some centres not stated), for the setting “at 20 µM”, the inhibition was -1.2% (inactive).
Still for that read-out and setting: the value for `CC1c2ccsc2CCN1S(=O)(=O)c1cccs1` (configuration not stated) was -1% (inactive); that for `Nc1cc(=O)[nH]c(SCC(=O)N2N=C(c3ccc4ccccc4c3)CC2c2ccccc2)n1` (configuration not stated) was -0.7% (inactive).
The same measure, in the same setting: the value for `COc1ccc(C=C(c2nc3ccccc3s2)c2nc3ccccc3s2)cc1O` was 57.6% (active); that for `CCCCCCn1c(=O)[nH]c2nc3cc(N)c(C)cc3nc2c1=O` was 38.8% (inactive).
Still for that read-out and setting: the value for `O=C(CN1C(=O)NC2(CCCCCCC2)C1=O)N1CCN(C(=O)c2ccco2)CC1` was 1.6% (inactive); that for `N#C/C(=C/c1ccc(N2CCCCC2)cc1)c1cccc(F)c1` was 1.6% (inactive).
In the case of `O=C(Nc1ccc([N+](=O)[O-])cc1)N1CCCCCC1`, the inhibition (at 20 µM) was -1.7% (inactive).
For `O=C(O)c1ccc2c3c(cccc13)C(=O)N(c1ccccc1)C2=O`, where the note is “at 20 µM”, the inhibition was 24.2% (inactive).
Same read-out and setting: the value for `Cc1nc(SCC(=O)N2c3ccccc3Sc3ccccc32)n[nH]1` was -1.2% (inactive); that for `CC(C)=C1C(=O)NN(c2ccc(F)c(Cl)c2)C1=O` was 32.6% (inactive); that for `Cc1ccccc1NC(=O)c1c(C)[nH]c(=S)c(C#N)c1-c1ccco1` was 66.5% (active).
On to `O=C(O)/C=C/C(=O)N(CC1CCCO1)C1CC(=O)N(c2c(Cl)cccc2Cl)C1=O` (configuration not stated), for which the inhibition (at 20 µM) is 7.8% (inactive).
Same read-out and setting: the value for `NC(=O)c1ccccc1NCC(=O)c1ccc(Cl)cc1` was 1.4% (inactive); that for `Clc1ccc2nc3c4ccccc4cnn3c2c1` was 0% (inactive).
Turning to `N#C/C(=C/c1ccc(N2CCOCC2)o1)c1nc2ccccc2[nH]1`, the inhibition (at 20 µM) is 52.1% (active).
Same read-out and setting: the value for `COc1ccc(/C=C2/SC(=S)N(Cc3ccccc3)C2=O)cc1O` was -3.1% (inactive).
Regarding `N#CC1=C(N)OC2=C(CC/C2=C\c2ccc(F)cc2)C1c1ccc(F)cc1` (configuration not stated), the inhibition is 73.8% (inactive) (at 20 µM) and 40.5% under setting [1].
In the case of `Fc1ccc(CSc2ccc(-c3ccc4c(c3)OCO4)nn2)cc1`, under “at 20 µM”, the inhibition was -3.7% (inactive).
